Assay results from PubChem BioAssay (NCATS).
Values joined by “and” are separate entries in the source; they are usually repeats but may differ in a detail not shown here. Equal values may be shown once. A number with no mark means an inactive call. Inconclusive results are not listed. Where a call stands in place of a potency, no number is given. Active and inactive are the calls of the source. Unless noted, the call rests on the fitted dose curve; in most records, active means well fitted curve in the direction sought with a large enough effect; inconclusive means small, poorly fitted or top-dose-only effect, or another doubt; inactive means no such curve, though single readings can be large; an effect the other way counts as inactive or inconclusive.

What was measured:
[1] = P-glycoprotein substrates identified in KB-3-1 adenocarcinoma cell line, qHTS therapeutic library screen (AID 1346986); further: nearly all actives have a fitted effect of over 60% in size
In short: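 In 1536-well format, 500 cells/well received pinned compound titrations and were incubated 72 h, 5% CO2. Viability was read by CellTiter-Glo; cytotoxic if AC50 < 10 uM and efficacy >50%.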

[2] = qHTS Assay for Identifying Gametocytocidal Compounds (AID 743244);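 further: actives lower the fluorescent signal which means gametocytes are killed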; details: P. falciparum 3D7 stage III-V gametocytes, alamarBlue, 72 h; max response: active compounds read low
In short: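 In this qHTS viability screen, late-stage 3D7 gametocytes are incubated with compound for 72 h, then with alamarBlue for 24 h; reduced resorufin fluorescence marks killing.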

[3] = qHTS assay for small molecule antagonists of the retinoid-related orphan receptor gamma (ROR-gamma) signaling pathway - cell viability counter screen (AID 720652; active means well fitted curve in the direction sought with a large enough effect in the repeat runs; an effect the other way counts as inactive or inconclusive;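 further: CHO reporter cells with doxycycline-induced ROR-gamma expression; series mostly up to about 92 µM; compound exposure lasted 16 hr before ATP read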)
In short: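 Cytotoxicity counter screen: intracellular ATP (CellTiter-Glo luminescence) measured in the doxycycline-induced CHO RORE-luciferase reporter line after 16 hr compound exposure at 37 C, 5% CO2.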

[4] = qHTS assay for small molecule agonists of the antioxidant response element (ARE) signaling pathway measured by Nrf2-dependant transcriptional activity - cell viability counter screen (AID 720653; active means well fitted curve in the direction sought with a large enough effect in the repeat runs; an effect the other way counts as inactive or inconclusive); details: ARE-bla HepG2 viability, CellTiter-Glo ATP luminescence, 16 h; active compounds read low
In short: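 ARE-bla HepG2 cells treated with compounds for 16 h at 37C; this counter screen measures viability as intracellular ATP by CellTiter-Glo luminescence after 30 min at room temperature.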

[5] = qHTS assay for cell viability of HEK293 cells (AID 743288); details: ATP luminescence (CellTiter-Glo), 18 h, active compounds read low; further: nearly all actives have a fitted effect of over 50% in size
In short: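 HEK293, 18 h, 37 C, ATP luminescence. Cells at 2,000/well were allowed at least 5 h to settle before dosing; CellTiter-Glo developed 30 min at RT.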

[6] = qHTS assay for cell viability of the p53RE-bla HCT-116 cell line (AID 743292); further: nearly all actives have a fitted effect of over 55% in size
In short: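 CellSensor p53RE-bla HCT-116 cells, 4,000/well, preincubated 5 h at 37 C, then exposed to compounds in DMSO for 16 h at 37 C. Viability read as CellTiter-Glo luminescence (intracellular ATP) after 30 min at room temperature.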

[7] = molecular target: T1, Hexokinase-4 (Homo sapiens) + Glucokinase regulatory protein (Homo sapiens) (UniProt P35557+Q14397); assay: qHTS assay for inhibitors of recombinant human GCK-GKRP interaction: ADP-Glo assay (AID 743206)
T1 sequence (P35557 whole entry, looked up): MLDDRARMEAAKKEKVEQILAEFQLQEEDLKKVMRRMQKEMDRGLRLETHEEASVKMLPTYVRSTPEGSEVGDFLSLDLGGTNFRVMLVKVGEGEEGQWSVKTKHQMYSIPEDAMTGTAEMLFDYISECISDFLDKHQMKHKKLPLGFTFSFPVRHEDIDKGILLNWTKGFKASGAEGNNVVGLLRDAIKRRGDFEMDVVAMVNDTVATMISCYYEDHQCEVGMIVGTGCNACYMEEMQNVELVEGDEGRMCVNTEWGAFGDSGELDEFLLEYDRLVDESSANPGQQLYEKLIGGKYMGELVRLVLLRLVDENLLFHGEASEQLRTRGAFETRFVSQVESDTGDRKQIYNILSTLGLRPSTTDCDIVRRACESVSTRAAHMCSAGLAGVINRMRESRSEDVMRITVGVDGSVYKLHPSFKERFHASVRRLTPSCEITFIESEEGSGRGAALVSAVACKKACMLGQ
T1 sequence (Q14397 whole entry, looked up): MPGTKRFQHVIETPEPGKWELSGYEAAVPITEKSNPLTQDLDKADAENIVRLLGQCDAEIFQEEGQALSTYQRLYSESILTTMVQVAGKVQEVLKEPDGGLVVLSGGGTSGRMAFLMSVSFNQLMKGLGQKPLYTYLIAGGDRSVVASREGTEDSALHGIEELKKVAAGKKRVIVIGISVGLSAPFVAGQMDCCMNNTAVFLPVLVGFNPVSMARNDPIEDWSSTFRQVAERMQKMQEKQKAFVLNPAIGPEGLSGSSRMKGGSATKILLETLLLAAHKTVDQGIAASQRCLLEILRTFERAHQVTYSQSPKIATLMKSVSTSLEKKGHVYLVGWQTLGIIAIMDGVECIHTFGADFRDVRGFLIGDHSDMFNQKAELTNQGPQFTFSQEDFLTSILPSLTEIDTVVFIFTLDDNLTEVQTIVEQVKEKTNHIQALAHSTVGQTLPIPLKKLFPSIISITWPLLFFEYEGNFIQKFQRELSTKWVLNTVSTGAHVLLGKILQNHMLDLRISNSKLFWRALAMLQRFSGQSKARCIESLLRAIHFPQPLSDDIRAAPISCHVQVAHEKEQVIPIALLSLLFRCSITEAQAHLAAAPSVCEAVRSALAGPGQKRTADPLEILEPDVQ
Text: Glucokinase (GCK) is a glucose sensor in hepatocytes and pancreatic beta-cells. Hepatic GCK is regulated by glucokinase regulatory protein (GKRP), which is predominantly localized to the liver. GKRP binds to GCK inhibiting its activity in the fasting state while in the presence of glucose the GKRP is displaced. There is an additional layer of regulation by fructose 1-phosphate and fructose 6-phosphate, which inhibit and enhance the GCK-GKRP interaction, respectively. GCK plays a role in glucose homeostasis and there is an interest in the development of strategies to activate GCK to lower blood glucose levels in type 2 diabetes. […]
2 uL of 15 nM GST-GCK and 15 nM FLAG-GKRP proteins with 2 uM S6P (columns 1-2, 4-48; Millipore, Billerica, MA) are dispensed into Greiner, white solid-bottom 1536-well assay plates; columns 3 receive buffer without GCK as a control for maximum inhibition. […] The amount of ADP is then quantified by the ADP-Glo Kit (Promega, Madison, WI). First, 2 uL of the first kit reagent is added, and the reaction is incubated for 45 minutes; then, 4 uL of the second kit reagent are added and the reaction is incubated for 30 minutes at which time the luminescence is read on a Viewlux plate reader (Perkin-Elmer, Waltham, MA). […]

[8] = molecular target: T1, Hexokinase-4 (Homo sapiens) + Glucokinase regulatory protein (Homo sapiens); assay: qHTS assay for inhibitors of recombinant human GCK-GKRP interaction: HTRF assay (AID 743207)
In short: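 Titration screening format: recombinant GST-GCK and FLAG-GKRP at 5 nM, S6P at 2 uM, labelled anti-tag antibodies, 60 min at RT, dual-wavelength HTRF readout.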

Compound: C=C1CC[C@H]2[C@@H](/C=C(\C)C(=O)[C@@]3(OC(C)=O)C[C@H](C)[C@H](OC(C)=O)[C@@H]3[C@H]1OC(C)=O)C2(C)C
- Potency [1]: inactive

Compound: CC1(C)CCCC2(C)C(CO)C3CCC2C31 (stereo not drawn)
- Potency [1]: inactive

Compound: C[C@@H]1O[C@@H](O[C@H]2[C@H](O)[C@@H](C(=O)O)O[C@@H](O[C@H]3CC[C@@]4(C)C(CC[C@]5(C)C4CC=C4C6CC(C)(C)CC[C@]6(C(=O)O)CC[C@]45C)C3(C)C)[C@@H]2O[C@@H]2O[C@H](CO)[C@@H](O)[C@H](O)[C@H]2O)[C@H](O)[C@H](O)[C@H]1O (stereo partly drawn)
- outcome [1]: inactive [at 9.29 µM]

Compound: C=CC(C)(O)CC/C=C(\C)C(=O)OC1CC2(C(=O)O)CCC3(C)C(=CCC4C5(C)CCC(OC6OC(COC7OCC(O)C(O)C7O)C(O)C(OC7OCC(O)C(O)C7O)C6OC6OC(CO)C(O)C(O)C6OC6OCC(O)C(O)C6O)C(C)(C)C5CCC43C)C2CC1(C)C (stereo not drawn)
- outcome [1]: inactive [at 9.29 µM]

Compound: C=C[C@H]1[C@H](O[C@@H]2O[C@H](CO[C@@H]3OC[C@](O)(CO)[C@H]3O)[C@@H](O)[C@H](O)[C@H]2O)OC=C2C(=O)OCC[C@H]21
- Potency [1]: inactive

Compound: C[C@@H]1O[C@@H](O[C@H]2[C@H](OC(C#N)c3ccc(O)cc3)O[C@H](CO)[C@@H](O)[C@@H]2O)[C@H](O)[C@H](O)[C@H]1O (stereo partly drawn)
- Potency [1]: inactive

Compound: CC(=O)OC(CSC1CCC(=O)OC(C)CCC(=O)C1)C(=O)O (stereo not drawn)
- Potency [1]: inactive

Compound: CCCCN(CCCC)C(=O)CN1C[C@H](c2ccc3c(c2)OCO3)[C@@H](C(=O)O)[C@@H]1c1ccc(OC)cc1
- Potency [1]: inactive

Compound: CC1(C)O[C@@]2(C)CC[C@@H]1C[C@@H]2OC1OC(CO)C(O)C(O)C1O (stereo partly drawn)
- Potency [1]: inactive

Compound: CCC(=O)NS(=O)(=O)c1ccc(-c2c(-c3ccccc3)noc2C)cc1
- max response [2]: 39.9%
- Potency [1]: inactive

Compound: CC1=C2[C@@H]([C@H](C)CC[C@H]2/C=C(\C)C(=O)O)[C@H](O)C1
- outcome [3]: inactive
- max response [4]: -8.96%
- max response [5]: -12%
- outcome [6]: inactive

Compound: Cc1c(-c2ccnn2C)cc(C(=O)NCc2ccc(S(C)(=O)=O)cn2)c(=O)n1-c1cccc(C(F)(F)F)c1
- Potency [1]: inactive

Compound: C[C@H]1C[C@H]2[C@@H]3CCC4=CC(=O)C=C[C@]4(C)[C@@]3(F)[C@@H](O)C[C@]2(C)[C@@]1(O)C(=O)COP(=O)(O)O
- Potency [1]: inactive

Compound: CC(C#N)C(C)O[C@@H]1O[C@H](CO)[C@@H](O)[C@H](O)[C@H]1O (stereo partly drawn)
- Potency [1]: inactive

Compound: C=Cc1cc(O)cc2nc(-c3ccc(O)c(F)c3)oc12
- Potency [1]: inactive

Compound: OC[C@H]1O[C@@H](n2cnc3c2NC=NC[C@H]3O)C[C@@H]1O
- max response [2]: -6.17%

Compound: C=C1C(=O)O[C@H]2[C@H]1[C@@H](OC(=O)C(C)CO)C[C@@]1(C)[C@H](O)CCC(=O)[C@H]21 (stereo partly drawn)
- Potency [1]: inactive

Compound: COCCN(C)Cc1ccc2nc3sc(C(=O)N(C)C4CCCCC4)cn3c2c1
- Potency [1]: inactive

Compound: CN1Cc2c(N)cccc2C(c2ccccc2)C1 (stereo not drawn)
- outcome [7]: inactive
- outcome [8]: inactive
- max response [2]: 14.6% and -4.23%

Compound: COC(=O)C1C(c2ccc(O)cc2)C(C(=O)OC)C1c1ccc(O)cc1 (stereo not drawn)
- Potency [1]: inactive

Compound: COc1c(C)c2c(c(O)c1C/C=C(\C)CC/C=C(\C)CCC(=O)O)C(=O)OC2
- Potency [1]: inactive

Compound: O=C(O)c1ccc(CCCc2ccc(OCCc3ccc(F)cc3)cc2)o1
- Potency [1]: inactive

Compound: C[C@@H]1C[C@H]2[C@@H]3CCC4=CC(=O)C=C[C@]4(C)[C@@]3(F)[C@@H](O)C[C@]2(C)[C@@]1(O)C(=O)COP(=O)(O)O
- max response [2]: 10.9%
- Potency [1]: inactive

Compound: CC1=C2C=C(CO)C(CO)CCC2(C)CCC1=O (stereo not drawn)
- Potency [1]: inactive

Compound: N[C@H]1C[C@H]1c1ccc(-c2cccc(O)c2)cc1
- Potency [1]: inactive

Compound: CC(=O)OC(C)OC(=O)C(C)c1ccc(-c2ccccc2)c(F)c1 (stereo not drawn)
- max response [2]: -5.75% and -9.98%
